Compounds without any hit were thinned out: in the full panel of roughly 79,000, 15% have a hit. Calls of active or inactive are those of the source. Cut-off read from the data, not from the text of the source: active = growth inhibition above about 70%; inactive = the rest.
Tests used:
[1] = NCI Yeast Anticancer Drug Screen. Data for the rad50 strain (AID 155);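 note: 0% = growth of vehicle-only cultures of the same strain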; conditions: S. cerevisiae rad50 strain growth inhibition; at 50.0 µM; stronger effect = higher value
How it was run: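 Vehicle-treated cultures provide the reference for the growth inhibition reported for compound-exposed, repair-deficient yeast.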

[2] = NCI Yeast Anticancer Drug Screen. Data for the mec2-1 strain (AID 157); conditions: S. cerevisiae mec2-1 strain, at 50.0 µM, stronger effect = higher value
How it was run: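 Readout is yeast growth inhibition, normalised to vehicle-treated controls, in the mec2-1 strain exposed to compound.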

[3] = NCI Yeast Anticancer Drug Screen. Data for the sgs1 mgt1 strain (AID 161);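 note: 0% = growth of cultures given vehicle only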; conditions: S. cerevisiae sgs1 mgt1 strain, at 50.0 µM, stronger effect = higher value
How it was run: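 Yeast cells carrying a defined DNA-repair defect were exposed to test compounds. Growth inhibition was measured relative to vehicle-treated controls.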

[4] = NCI Yeast Anticancer Drug Screen. Data for the cln2 rad14 strain (AID 165);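 note: 0% = growth equal to vehicle treated cultures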; conditions: S. cerevisiae cln2 rad14 strain, at 50.0 µM, stronger effect = higher value
How it was run: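 Relative to vehicle controls, growth inhibition of compound-treated cln2 rad14 yeast was recorded.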

[5] = NCI Yeast Anticancer Drug Screen. Data for the bub3 strain (AID 167); conditions: S. cerevisiae bub3 mutant strain, at 50.0 µM, stronger effect = higher value
How it was run: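 Mutant yeast screening strain plus compound; vehicle-treated cultures serve as the 0% inhibition reference.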

[6] = NCI Yeast Anticancer Drug Screen. Data for the mlh1 rad18 strain (AID 175); conditions: S. cerevisiae mlh1 rad18 strain growth inhibition; at 50.0 µM; stronger effect = higher value
How it was run: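 Test agents were incubated with a yeast strain of defined genotype (DNA damage repair defect). Inhibition of growth was derived by comparison with vehicle-exposed cultures.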

Measured: growth inhibition

CS(=O)(=O)C(c1nc2n(c1O)C(=N)N=N2)c1nc2n(c1O)C(=N)N=N2 (stereo not given)
inactive: [1] -3.2% | [2] 12.1% | [3] -6.15% | [4] -17.1% | [5] -5.2% | [6] 9.8%

Cc1ncc(CO)c(CN)c1O
inactive: [1] -0.55% | [2] -21.4% | [3] -38% | [4] -23.4% | [5] -28.4% | [6] -1.75%

CCNC(=O)C1Cc2ccccc2N(CC)C1 (stereo not given)
inactive: [1] -13.4% | [2] -6.65% | [3] -0.75% | [4] -12.2% | [5] -1.9% | [6] 2.75%

Nc1ccccc1N=Cc1c(O)c2ccccc2oc1=O
inactive: [1] -8.55% | [2] -11% | [3] 2.7% | [4] 4.05% | [5] 4.25% | [6] 8.2%

Cc1sc2nc(N(C)C)oc(=O)c2c1C
inactive: [1] 28.8% | [2] 51% | [3] 33.6% | [4] 1.5% | [5] 64.4% | [6] 50.5%

CCCCOC(=O)OCCOCCOC(=O)OC(C)C(=O)OCCCC (stereo not given)
inactive: [1] -16.9% | [2] -22.4% | [3] -10.2% | [4] -21.3% | [5] 1.7% | [6] 10.8%

CC(Br)CNC(=O)c1ccc([N+](=O)[O-])cc1 (stereo not given)
inactive: [1] -0.65% | [2] 17.3% | [3] 3.6% | [4] -4.35% | [5] 9.75% | [6] 13.3%

CC1(C)OC(=O)C(=CN(C2CCCCC2)C2CCCCC2)C(=O)O1
inactive: [1] -6.45% | [2] -6.6% | [3] 7% | [4] -21.2% | [5] -33.6% | [6] -13.3%

CC(=O)OCC1OC(OC(C)=O)C(NC(=O)C(C)NC(=O)OCc2ccccc2)C(OC(C)=O)C1OC(C)=O (stereo not given)
inactive: [1] 37.1% | [2] 6.9% | [3] 16.2% | [4] 11.6% | [5] -1.05% | [6] 14.6%

Cc1ccc(-c2oc(-c3ccc(C)cc3)c3cc(C)c(C)cc23)cc1
inactive: [1] 4.8% | [2] 13.5% | [3] -6.7% | [4] 8.5% | [5] -8.6% | [6] -4.6%

CCCCCCCCCCCC(=O)C1=C(O)C(O)CCC1=O (stereo not given)
inactive: [1] -1.35% | [2] -4.7% | [3] -6.55% | [4] -50% | [5] -7.4% | [6] -16.9%

CCC(Cc1cnc2nc(N)nc(N)c2n1)c1ccc(C(=O)NC(CCC(=O)O)C(=O)O)cc1 (stereo not given)
inactive: [1] -9.3% | [2] 18.9% | [3] 1.8% | [4] -12.2% | [5] -22.8% | [6] -14.5%

CCN(CC)c1ccc2c(c1)Oc1ccc(N(C(C)=O)c3ccccc3)cc1C21OC(=O)c2ccccc21 (stereo not given)
inactive: [1] 25.5% | [2] 13.1% | [3] 29.6% | [4] 31% | [5] 51.4% | [6] 19.2%

CC(=O)Nc1ccc(/C=N/NC(N)=S)cc1
inactive: [1] 7.4% | [2] -7.35% | [3] 17% | [4] 12.4% | [5] 3.05% | [6] 13%

CC(=O)OCC1OC(Nc2[nH]c(=O)[nH]c(=O)c2N=O)C(OC(C)=O)C(OC(C)=O)C1OC(C)=O (stereo not given)
inactive: [1] 5.75% | [2] 3.75% | [3] 0.95% | [4] -1.5% | [5] -1.7% | [6] -10.3%

O=[N+]([O-])c1nccn1CCCN=c1c2ccccc2n(O)c2ccccc12
inactive: [1] 8.9% | [2] -16.4% | [3] -5.85% | [4] -5.8% | [5] -12.7% | [6] -33.4%

Cc1cccc(C(=O)OCc2ccccc2CN2CCCCC2)c1
inactive: [1] -5.15% | [2] -9.75% | [3] -12.9% | [4] -21.6% | [5] 2.85% | [6] -3.6%

CCOP(=O)(OCC)C(C(=O)OC)C(=O)C(=O)Nc1c(C)cc(Br)cc1C (stereo not given)
inactive: [1] -42.1% | [2] -17.2% | [3] -23.9% | [4] -1.8% | [5] -3.85% | [6] -17.6%

O=c1/c(=C/c2ccc(Cl)cc2)sc2nc(-c3ccccc3)nn12
inactive: [1] 0.85% | [2] 7.75% | [3] 8.8% | [4] -6.75% | [5] -12.8% | [6] 23.6%

COC(=O)C(C)(Cc1ccc2c(c1)nnn2C(C)=O)NC(C)=O (stereo not given)
inactive: [1] -11.4% | [2] -1.25% | [3] -4.15% | [4] -2.45% | [5] 22.6% | [6] -51.9%

O=c1[nH]nc(-c2ccccc2)n1-c1ccncc1
inactive: [1] -4.65% | [2] 0.3% | [3] -6.45% | [4] -4.65% | [5] 12.7% | [6] 0.65%

CC1=C(C(c2ccccc2)c2ccccc2)C(=O)c2ccccc2C1=O
inactive: [1] -3.35% | [2] -6.5% | [3] 1.45% | [4] 1.5% | [5] -31.8% | [6] -0.7%

Cn1c(Cl)c(C=O)c(=O)n(C)c1=O
inactive: [1] 17.8% | [2] -4.7% | [3] -5.95% | [4] -0.45% | [5] 7% | [6] -2.55%

CC(=O)Nc1ccc(C=O)s1
inactive: [1] -0.65% | [2] 6% | [3] -15.4% | [4] -36.2% | [5] 1.65% | [6] -0.4%

CC(C)C1CCC(C)(C(=O)Oc2ccccc2-c2ccccc2)C1 (stereo not given)
inactive: [1] 13.1% | [2] 23.4% | [3] 9.75% | [4] -11.6% | [5] 22.2% | [6] 13.6%

COc1cc2c(c(OC)c1OC)-c1ccc(OC)c(=O)cc1C(NC(=S)Nc1ccccc1)CC2 (stereo not given)
active: [1] 96.5% | [2] 96.8% | [3] 96.8% | [4] 93.5% | [5] 95.6% | [6] 96.5%

c1ccc2cc(C3OCC4(CCC4)CO3)ccc2c1
inactive: [1] 11.6% | [2] -1.35% | [3] 3.1% | [4] -26.8% | [5] 24.8% | [6] -6.9%

COc1ccccc1NC1Oc2cc3c(cc2C(c2cc(OC)c(OC)c(OC)c2)C1C)OCO3 (stereo not given)
inactive: [1] -16.4% | [2] -26.1% | [3] -1.25% | [4] -0.85% | [5] -2.8% | [6] -5.35%

CCCCCc1ccccn1
inactive: [1] 0.9% | [2] 19.1% | [3] -25.4% | [4] -29.3% | [5] 12.1% | [6] -11.2%

CCC(=O)C(OC(C)=O)C(OC(C)=O)C(OC(C)=O)C(COC(C)=O)OC(C)=O (stereo not given)
inactive: [1] -1.95% | [2] -1.15% | [3] -8.1% | [4] 27.8% | [5] -3.95% | [6] 13.8%

COc1cc(OC)cc(Oc2nc3ccc(C(F)(F)F)cc3nc2-c2ccccc2)c1
inactive: [1] -33.1% | [2] -44.8% | [3] -7.85% | [4] -28.3% | [5] -27.4% | [6] -14.3%

CC1(C)C2CCC(CCOC(=O)COc3ccc(Cl)cc3)C1C2 (stereo not given)
inactive: [1] -9.45% | [2] 5.5% | [3] 12.1% | [4] -44.2% | [5] 3.15% | [6] 12.6%

NC(CCC(=O)O)C(=O)NC(Cc1c[nH]c2ccccc12)C(=O)O (stereo not given)
inactive: [1] -12.7% | [2] 12.3% | [3] -5.05% | [4] -23.1% | [5] -22.4% | [6] -24.6%

C[Si](C)(C)O/C=C1\CCCCC1=O
inactive: [1] 5.65% | [2] 8.4% | [3] 2.5% | [4] 14.8% | [5] 2.8% | [6] -23.6%

CC(=O)Nc1ccc(C(=O)NN2C(=O)C(Cl)/C2=C/c2ccco2)cc1 (stereo not given)
inactive: [1] 1.1% | [2] -8.55% | [3] -28.8% | [4] -4.75% | [5] -22.8% | [6] -20.4%

COC(=O)C(C(=O)c1ccccc1)c1ccccc1 (stereo not given)
inactive: [1] 30.6% | [2] 16.9% | [3] 9.5% | [4] 6.35% | [5] 8.4% | [6] 38.7%

COc1ccc2c(N=[N+]=[N-])c(-c3ccccc3)c(=O)oc2c1
inactive: [1] 11.8% | [2] 2.6% | [3] 35.6% | [4] 17.2% | [5] 3.15% | [6] 30.9%

O=C(O)CCC12CCC(=O)C=C1NC(=O)CC2 (stereo not given)
inactive: [1] 1.55% | [2] -4.4% | [3] -7.2% | [4] -1.65% | [5] 0.15% | [6] -1.25%

COc1ccccc1/C(=N\OCCC(=O)O)c1cccs1
inactive: [1] 2.15% | [2] -0.95% | [3] 5.95% | [4] 0.65% | [5] -1.25% | [6] -51.1%

O=C(CN1CCN(c2cccc(Cl)c2)CC1)N1CCc2c([nH]c3ccccc23)C1c1cccnc1 (stereo not given)
inactive: [1] -15.3% | [2] -30.8% | [3] 1.6% | [4] 6% | [5] -2.25% | [6] -16.9%

From PubChem BioAssay (NCI)
